Read-out in test [1]: X-box binding protein 1 (XBP1), XBP1 (gene 7494)
Nature of the test: LTEA_HepaRG_XBP1: Life Technologies and Expression Analysis (LTEA) Assay for X-box binding protein 1 (XBP1) using HepaRG (AID 2283540; active = hit-call score of the fitted dose curve at least 0.9, where 1 is the maximum; inactive = score below 0.9). The note with it: mRNA level, 48 h; actives raise or lower the signal. The procedure, abridged:
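Differentiated human HepaRG cells in serum-free induction medium exposed 48 h in duplicate to eight half-log concentrations up to 100 uM in 0.5% DMSO. XBP1 mRNA measured by Fluidigm TaqMan qRT-PCR, normalized to ACTB, GAPDH, POLR2A; bidirectional fitting against DMSO.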

Test [2] can be described thus: LTEA_HepaRG_LDH_cytotoxicity: Cytotoxicity Assessment in the Life Technologies and Expression Analysis (LTEA) Assay (AID 2283563). The procedure, abridged: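 Differentiated HepaRG cells in serum-free induction medium, exposed 48 h in duplicate to 8 half-log concentrations up to 100 uM in 0.5% DMSO. Cytotoxicity from LDH measured in spent medium, fit relative to DMSO.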

The target of test [3] is Cellular tumor antigen p53 (Homo sapiens) (UniProt P04637). Nature of the test: TOX21_p53_BLA_p2_ratio: Tox21 HCT-116 p53 Agonism Beta-lactamase Assay, Ratio, Phase 2 (AID 2283592). The procedure, abridged:
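HCT-116 cells with p53-responsive beta-lactamase reporter, 4000 cells/well, preincubated 5 h, then compound in DMSO (217-fold dilution) for 16 h at 37C. CCF4-AM substrate 2 h at room temperature; 460/530 nm emission ratio fitted upward versus DMSO.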

The nature of test [4]: TOX21_p53_BLA_p3_viability: Viability Assessment in the Tox21 HCT-116 p53 Agonism Beta-lactamase Assay, Phase 3 (AID 2283593).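 Note: cells exposed to compound for 16 h before reading.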 The procedure, abridged: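 Cellular ATP was quantified by CellTiter-Glo luminescence, read after 30 min at room temperature. Beforehand, HCT116 cells (4000/well) received compound 5 h post-seeding, 217-fold diluted from DMSO, then incubated 16 h at 37C.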

Test [5] addresses Cellular tumor antigen p53 (Homo sapiens) (UniProt P04637). Kind of test: TOX21_p53_BLA_p3_ratio: Tox21 HCT-116 p53 Agonism Beta-lactamase Assay, Ratio, Phase 3 (AID 2283596). The procedure, abridged:
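HCT116 p53-bla cells (4000/well) given compound in DMSO (217-fold dilution) after 5 h, incubated 16 h at 37C. CCF4-AM substrate 2 h at room temperature; 460/530 nm emission ratio, gain fitted against DMSO.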

Test [6] is described as follows: TOX21_p53_BLA_p4_viability: Viability Assessment in the Tox21 HCT-116 p53 Agonism Beta-lactamase Assay, Phase 4 (AID 2283597).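 Note: hits lower the luminescence signal meaning cytotoxicity.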 The procedure, abridged:
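HCT-116 p53-bla cells, 4000/well, dosed after 5 h attachment and incubated 16 h at 37 °C, 5% CO2. Viability from CellTiter-Glo ATP luminescence after 30 min at room temperature, taken after the beta-lactamase read; loss of signal indicates cytotoxicity.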

Test [7] concerns the target Cellular tumor antigen p53 (Homo sapiens) (UniProt P04637). Kind of test: TOX21_p53_BLA_p5_ratio: Tox21 HCT-116 p53 Agonism Beta-lactamase Assay, Ratio, Phase 5 (AID 2283599). The procedure, abridged: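 Beta-lactamase reporter ratio (blue 460 nm over green 530 nm, 405 nm excitation) after 2 h CCF4-AM loading, in HCT-116 cells exposed 16 h at 37 C to compounds pinned at 217-fold dilution. Increases relative to DMSO baseline scored.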

Test [8] shares this target. Nature of the test: TOX21_p53_BLA_p4_ratio: Tox21 HCT-116 p53 Agonism Beta-lactamase Assay, Ratio, Phase 4 (AID 2283601). The procedure, abridged:
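Signal is the blue/green (460nm/530nm) ratio of cleaved versus uncleaved CCF4-AM substrate, read after 2 h substrate loading. Cells were HCT116 carrying the p53-responsive beta-lactamase reporter, dosed 16 h at 37C, 5% CO2; CellTiter-Glo measured in parallel.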

Test [9] can be described thus: Tanguay_ZF_120hpf_MORT_legacy: (Legacy) Oregon State University Tanguay Lab 120 Hour Post-fertilization zebrafish Assay for Mortality (AID 2283633). The procedure, abridged:
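Dechorionated Tropical 5D wild-type zebrafish embryos, one per well from 6 hpf, static exposure in 0.64% DMSO at 28C until 120 hpf. Mortality scored as binary by brightfield microscopy at 24 and 120 hpf.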

Test [10] is described as follows: Tanguay_ZF_120hpf_YSE_legacy: (Legacy) Oregon State University Tanguay Lab 120 Hour Post-fertilization zebrafish Assay for Yolk Sac Edema (AID 2283634). The procedure, abridged: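 Dechorionated Tropical 5D wild-type zebrafish embryos were exposed statically, one per well, from 6 to 120 hpf at 28C in 0.64% DMSO. Yolk sac edema was scored present/absent by brightfield at 120 hpf, and dead embryos were excluded.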

A short description of test [11]: Tanguay_ZF_120hpf_AXIS_legacy: (Legacy) Oregon State University Tanguay Lab 120 Hour Post-fertilization zebrafish Assay for Body Axis Malformation (AID 2283635). The procedure, abridged:
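Dechorionated wild-type Tropical 5D zebrafish embryos, one per well, statically exposed from 6 hpf to 120 hpf at 28C in 0.64% DMSO final. Body axis malformation scored present/absent by brightfield microscopy at 120 hpf; dead embryos excluded.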

A short description of test [12]: Tanguay_ZF_120hpf_EYE_legacy: (Legacy) Oregon State University Tanguay Lab 120 Hour Post-fertilization zebrafish Assay for Eye Malformation (AID 2283636). The procedure, abridged:
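Read-out is binary presence or absence of eye malformation, scored by brightfield microscopy at 120 hpf. Single larvae were exposed from 6 hpf in embryo medium containing 0.64% DMSO, with DMSO as baseline.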

Test [13] in a line: Tanguay_ZF_120hpf_SNOU_legacy: (Legacy) Oregon State University Tanguay Lab 120 Hour Post-fertilization zebrafish Assay for Snout Malformation (AID 2283637). The procedure, abridged: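 Snout malformation read as a yes/no call on brightfield images of 120 hpf larvae (Tropical 5D strain). Static exposure began at 6 hpf on dechorionated embryos in 0.64% DMSO, with gain of signal analysed versus DMSO controls.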

Test [14] is described as follows: Tanguay_ZF_120hpf_JAW_legacy: (Legacy) Oregon State University Tanguay Lab 120 Hour Post-fertilization zebrafish Assay for Jaw Malformation (AID 2283638). The procedure, abridged:
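Dechorionated Tropical 5D wild-type zebrafish embryos, one per well, exposed statically from 6 hpf to 120 hpf at 28C in 0.64% DMSO. Jaw malformation was scored by brightfield microscopy as present or absent. It was not scored in dead embryos.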

Test [15] is described as follows: Tanguay_ZF_120hpf_PE_legacy: (Legacy) Oregon State University Tanguay Lab 120 Hour Post-fertilization zebrafish Assay for Pericardial Edema (AID 2283640). The procedure, abridged: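 Tropical 5D wild-type zebrafish embryos were statically exposed until 120 hpf at 28C, with 0.64% DMSO final. Pericardial edema was scored by brightfield as present or absent; endpoints were not scored in dead embryos.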

Read-out in test [16]: UDP glucuronosyltransferase (UGT1A6), UGT1A6 (gene 54578)
Kind of test: LTEA_HepaRG_UGT1A6: Life Technologies and Expression Analysis (LTEA) Assay for UDP glucuronosyltransferase (UGT1A6) using HepaRG (AID 2283539; active = hit-call score of the fitted dose curve at least 0.9, where 1 is the maximum; inactive = score below 0.9). The note with it: mRNA level, 48 h; actives raise or lower the signal. The procedure, abridged: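 Differentiated HepaRG cells, ~100,000/well, were exposed for 48 h in serum-free induction medium with 0.5% DMSO to 8-point half-log series topping at 100 uM, in duplicate. mRNA measured by Fluidigm TaqMan qRT-PCR, normalized to ACTB, GAPDH and POLR2A.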

A short description of test [17]: Tanguay_ZF_120hpf_OTIC_legacy: (Legacy) Oregon State University Tanguay Lab 120 Hour Post-fertilization zebrafish Assay for Otic Vesicle Malformation (AID 2283639). The procedure, abridged:
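Otic vesicle malformation is read as a yes/no morphology call at 120 hpf. Exposure is static at 28C with 0.64% (vol/vol) DMSO; embryos that die are excluded from non-mortality endpoints.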

The nature of test [18]: TOX21_p53_BLA_p5_viability: Viability Assessment in the Tox21 HCT-116 p53 Agonism Beta-lactamase Assay, Phase 5 (AID 2283600). The procedure, abridged:
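HCT-116 p53 beta-lactamase reporter cells, 4000/well, were exposed to compound (pin transfer, 217-fold dilution) for 16 hours at 37C. Cellular ATP was read by CellTiter-Glo luminescence after 30 min at room temperature.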

Test [19] can be described thus: TOX21_p53_BLA_p2_viability: Viability Assessment in the Tox21 HCT-116 p53 Agonism Beta-lactamase Assay, Phase 2 (AID 2283591).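 Note: compound exposure lasted 16 h at 37 °C; actives lower the ATP signal meaning cytotoxicity.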 The procedure, abridged: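 Cytotoxicity readout: CellTiter-Glo ATP luminescence, 30 min at room temperature, after the beta-lactamase read. Cells were HCT116 exposed 16 h at 37C to compounds pin-transferred at 217-fold dilution from DMSO stocks.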

Test [20] is described as follows: ATG_XTT_Cytotoxicity: Cytotoxicity Assessment in the Attagene TRANS-FACTORIAL HepG2 Assay (AID 2283584). The procedure, abridged:
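HepG2 cells transiently transfected with GAL4-UAS multiple reporter units, dosed 24 h; cytotoxicity read by XTT as loss of signal versus DMSO baseline.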

Inconclusive results are not listed. More than one record can exist for a structure, and the calls need not agree. Calls of active or inactive are those of the source. Rule for the calls, unless noted: active = hit-call score of the fitted dose curve at least 0.9, where 1 is the maximum; inconclusive = response in the unintended direction; inactive = score below 0.9.

Cellular tumor antigen p53 (Homo sapiens), sequence (P04637 whole entry, looked up): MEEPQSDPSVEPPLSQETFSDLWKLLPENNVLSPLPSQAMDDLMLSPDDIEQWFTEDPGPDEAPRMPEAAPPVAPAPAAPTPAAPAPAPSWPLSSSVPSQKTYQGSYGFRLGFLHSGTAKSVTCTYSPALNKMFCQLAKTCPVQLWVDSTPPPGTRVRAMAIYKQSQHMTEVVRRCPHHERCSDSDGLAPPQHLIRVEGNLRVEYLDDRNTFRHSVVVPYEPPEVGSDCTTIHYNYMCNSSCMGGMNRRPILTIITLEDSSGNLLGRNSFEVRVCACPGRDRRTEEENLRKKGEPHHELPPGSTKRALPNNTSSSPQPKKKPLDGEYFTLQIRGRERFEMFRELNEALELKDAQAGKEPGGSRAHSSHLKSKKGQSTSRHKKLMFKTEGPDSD

Consider `Cc1ccc(C)c(O)c1C`, for which the call in [1], in [2], in test [3], in [4], in [5] and in test [6] was inactive. Further, the outcome in test [7], in test [8], in test [9], in [10], in [11] and in test [12] was inactive. For the same molecule, the outcome in test [13], in test [14] and in test [15] was inactive.

For `Cc1cccc(Nc2cc(Cl)nc(SCC(=O)O)n2)c1C`, the outcome in [16], in [1], in [2], in test [3], in [5] and in test [6] was inactive. The outcome in test [7], in test [8], in [9], in test [10], in test [12] and in [14] was inactive. Further, the molecule was called inactive in test [17] and in test [15].

A word on the AC50: it is the concentration giving half of the maximal activity seen. In the case of `CC(C)c1ccc(C(=O)N=C(N)N)cc1S(C)(=O)=O`, the molecule was called inactive in test [16], in test [2], in test [3], in test [4], in [6] and in [7]. Besides, the molecule was classed as inactive in test [18], in test [8], in [9], in test [10], in test [11] and in test [12]. Besides, the molecule was called inactive in test [14], in [17] and in [15]. Moreover, the AC50 in [1] is 288 nM (active).

Regarding `CNC(=O)[C@H]1O[C@@H](n2cnc3c(NCc4cc(Cl)ccc4OCc4cc(C)no4)ncnc32)[C@H](O)[C@@H]1N`, the molecule was called inactive in test [16], in [1], in test [2], in test [3], in test [4] and in test [5]. Also, the result in test [6], in [7], in [18], in test [8], in test [9] and in [10] was inactive. Besides, the outcome in test [11], in [14], in test [17] and in test [15] was inactive.

Consider `CCCCCCOCCO`, for which the molecule was called inactive in [16], in [1], in [2], in test [19], in test [3] and in test [5]. Also, the result in test [7], in [18], in test [8], in test [9], in test [10] and in test [11] was inactive. Moreover, the call in test [12], in test [14], in [17] and in [15] was inactive.

For the molecule `Nc1nc(N)c2nc(CNc3ccc(C(=O)N[C@@H](CCC(=O)O)C(=O)O)cc3)cnc2n1`, the result in test [16], in [1], in test [20], in test [19], in [3] and in test [5] was inactive. In addition, the result in test [6], in test [7], in test [8], in test [9], in test [10] and in test [12] was inactive. The molecule was classed as inactive in [14], in test [17] and in [15]. Moreover, the AC50 is 11.8 nM (active) in test [19]; 30.8 nM (active) in [3]; 38.1 nM (active) in [4]; 68.8 nM (active) in test [5]; 49.1 nM (active) in test [6]; 158 nM (active) in [7]. In addition, the AC50 was 64.9 nM (active) in test [18] and 58.2 nM (active) in test [8].

Source of the values: PubChem BioAssay (EPA / NIEHS).
